Calls of active or inactive are those of the source. Unless noted, no rule for the calls is given here.
Columns and labels:
[1] = resazurin metabolic signal in HepG2 cells – cell-based, resazurin fluorescence, 24 h, PK04 Diversity Set, profiling panel (AID 1172); settings: HepG2 viability, higher = more signal
[2] = budding yeast growth changes without added modifier – OD600, strain BY4716, 24 h, basal condition, primary screen (AID 1173); settings: S. cerevisiae BY4716 growth, OD600, 24 h; higher = more signal, called active from +8 up or from −8 down
[3] = viability profiling in MM1S myeloma cells – cell-based, resazurin fluorescence, basal, 24 h, PK04 Diversity Set, profiling panel (AID 1174); settings: higher = more signal, called active from +8 up or from −8 down;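 also: MM1S multiple myeloma cell line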
[4] = molecular target: Dihydroorotate dehydrogenase (quinone), mitochondrial (Plasmodium falciparum (isolate 3D7)) (UniProt Q08210); assay: inhibition of P. falciparum DHODH – biochemical, C-terminal His tag, absorbance 600 nm, primary screen (AID 1175); settings: PfDHODH enzyme, DCIP absorbance 600 nm; higher = more signal, called active from +8 up or from −8 down;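 also: recombinant parasite enzyme with a five histidine tag at its C terminus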
[5] = inhibition of PAO1 biofilm formation – strain PAO1, LB-PBS medium, absorbance 600 nm, primary screen (AID 1176); settings: P. aeruginosa PAO1 growth/biofilm, A600, 12 h; higher = more signal
[6] = growth modulation of vineyard yeast isolate – strain RM11-1a, OD600, basal, 24 h, primary screen (AID 1177);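 also: cultures grown under basal conditions with no added stressor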; settings: S. cerevisiae RM11-1a growth, OD600, 24 h; higher = more signal, called active from +8 up or from −8 down
[7] = growth of efflux-deficient E. coli DRC39 – strain DRC39, OD650, 24 h, E. coli filamentation inducers, primary screen (AID 1178);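 also: growth measured as culture turbidity by optical density at 650 nm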; settings: E. coli DRC39 acrAB, higher = more signal, called active from +8 up or from −8 down
[8] = growth of efflux-deficient E. coli DRC39 – strain DRC39, OD650, 48 h, E. coli filamentation inducers, primary screen (AID 1179);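 also: screen aims at cell division blockers that make cells filament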; settings: E. coli DRC39 delta-acrAB growth, higher = more signal, called active from +8 up or from −8 down
[9] = viability profiling in RPMI8226 myeloma cells – cell-based, resazurin fluorescence, basal, 24 h, PK04 Diversity Set, profiling panel (AID 1180); settings: higher = more signal;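 also: RPMI8826 multiple myeloma cell line at 5000 cells per well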
[10] = molecular target: E3 ubiquitin-protein ligase XIAP (Homo sapiens) (UniProt P98170); assay: small molecules binding XIAP protein – biophysical, small-molecule microarray, fluorescence 635 nm, primary screen (AID 1181); settings: higher = more signal;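 also: score merges 667 nm emission and signal to noise over triplicate slides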
[11] = system: XIP peptide (Xip251-270) binding; assay: XIP fragment 251-270 binding compounds – biochemical, small-molecule microarray, fluorescence 635/667 nm, 0.1 µg/mL protein, primary screen (AID 1182); settings: fluorescent protein binding, 635 nm, higher = more signal, called active from +8 up or from −8 down
XIP peptide (Xip251-270) = assay: compounds binding XIP fragment 251-270 – biochemical, small-molecule microarray, fluorescence 635/667 nm, 0.5 µg/mL protein, primary screen (AID 1183); settings: fluorescence 635 nm, higher = more signal
[12] = blood-stage malaria parasite viability loss – strain 3D7, DAPI fluorescence, 100 nL, primary screen (AID 1184);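 also: parasites grown inside human red blood cells in medium with human serum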; settings: P. falciparum 3D7 growth, 3 d, higher = more signal
[13] = molecular target: Homeobox protein Hox-A13 (Mus musculus) (UniProt Q62424); assay: disruptors of Hoxa13 oligonucleotide interaction – biochemical, fluorescence polarization, labeled oligonucleotide, primary screen (AID 1185); settings: Hoxa13:DNA binding, 15 min, higher = more signal, called active from +8 up or from −8 down
[14] = blockers of DNA damage checkpoint Chk1 activation – imaging, HeLa, hydroxyurea, phospho-Chk1 antibody, percent positive cells, primary screen (AID 1186); settings: hydroxyurea-induced phospho-Chk1 immunofluorescence imaging, higher = more signal
[15] = blockers of DNA damage checkpoint Chk1 activation – imaging, HeLa, hydroxyurea, phospho-Chk1 nuclear intensity, primary screen (AID 1187); settings: hydroxyurea-induced phospho-Chk1 immunofluorescence imaging, higher = more signal

Sequence of E3 ubiquitin-protein ligase XIAP (Homo sapiens) (P98170 whole entry, looked up, the tested form may be a part): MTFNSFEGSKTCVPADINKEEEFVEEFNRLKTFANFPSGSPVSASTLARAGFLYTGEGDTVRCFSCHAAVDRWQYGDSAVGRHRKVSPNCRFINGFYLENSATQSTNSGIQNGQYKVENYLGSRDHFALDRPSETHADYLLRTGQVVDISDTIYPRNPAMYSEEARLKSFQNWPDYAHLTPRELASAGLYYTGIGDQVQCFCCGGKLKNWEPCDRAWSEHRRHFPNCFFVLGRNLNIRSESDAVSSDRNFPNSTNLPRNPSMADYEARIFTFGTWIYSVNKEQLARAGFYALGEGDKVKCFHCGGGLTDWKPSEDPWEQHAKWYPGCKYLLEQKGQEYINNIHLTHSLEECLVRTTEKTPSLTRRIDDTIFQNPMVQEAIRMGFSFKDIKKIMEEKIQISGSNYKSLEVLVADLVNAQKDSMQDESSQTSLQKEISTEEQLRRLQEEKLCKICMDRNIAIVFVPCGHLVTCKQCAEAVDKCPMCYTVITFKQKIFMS
Sequence of Dihydroorotate dehydrogenase (quinone), mitochondrial (Plasmodium falciparum (isolate 3D7)) (Q08210 whole entry, looked up): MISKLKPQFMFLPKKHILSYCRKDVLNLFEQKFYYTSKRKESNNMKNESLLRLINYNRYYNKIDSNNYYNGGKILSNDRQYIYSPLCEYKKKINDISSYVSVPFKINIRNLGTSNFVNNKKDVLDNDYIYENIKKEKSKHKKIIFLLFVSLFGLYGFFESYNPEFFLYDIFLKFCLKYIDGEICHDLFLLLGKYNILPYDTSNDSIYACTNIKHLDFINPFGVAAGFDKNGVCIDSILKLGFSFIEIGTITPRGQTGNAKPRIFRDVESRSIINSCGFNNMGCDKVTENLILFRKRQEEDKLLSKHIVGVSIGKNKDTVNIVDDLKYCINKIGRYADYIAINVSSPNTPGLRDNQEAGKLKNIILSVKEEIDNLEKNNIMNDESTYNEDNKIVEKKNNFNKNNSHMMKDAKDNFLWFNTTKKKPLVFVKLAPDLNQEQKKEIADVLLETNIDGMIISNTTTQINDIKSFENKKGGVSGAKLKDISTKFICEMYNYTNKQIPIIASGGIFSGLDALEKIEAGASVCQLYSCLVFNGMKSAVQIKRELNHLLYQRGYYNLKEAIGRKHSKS
Sequence of Homeobox protein Hox-A13 (Mus musculus) (Q62424 whole entry, looked up): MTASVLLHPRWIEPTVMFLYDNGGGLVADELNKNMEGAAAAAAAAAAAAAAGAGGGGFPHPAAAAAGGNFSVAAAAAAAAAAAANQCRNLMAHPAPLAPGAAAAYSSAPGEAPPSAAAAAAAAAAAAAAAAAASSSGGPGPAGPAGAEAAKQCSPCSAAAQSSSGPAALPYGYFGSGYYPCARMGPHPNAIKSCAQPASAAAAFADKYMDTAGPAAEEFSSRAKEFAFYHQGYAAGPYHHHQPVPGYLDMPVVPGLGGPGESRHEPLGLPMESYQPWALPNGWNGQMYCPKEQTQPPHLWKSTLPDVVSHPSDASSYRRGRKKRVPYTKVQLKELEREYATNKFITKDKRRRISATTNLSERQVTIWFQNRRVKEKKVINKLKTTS

Row | SMILES | z-score [1] | z-score [2] | z-score [3] | composite z-score [4] | z-score [5] | z-score [6] | z-score [7] | z-score [8] | z-score [9] | composite z-score [10] | composite z-score [11] | composite z-score (XIP peptide (Xip251-270)) | z-score [12] | z-score [13] | z-score [14] | z-score [15]
1 | CC(C)C(O)C1C=CC2C(=O)N(c3ccccc3)C(=O)C2N1Nc1ccc(C#N)cc1 (centres undefined) | -1.45 | -2.14 (inactive) | -1.66 (inactive) | -1.02 (inactive) | 1.11 (inactive) | -0.0111 (inactive) | -0.718 (inactive) | 0.0323 (inactive) | -0.47 | 0.0073 | 0.613 (inactive) | 0.748 | 0.207 | -2.61 (inactive) | -0.877 (inactive) | -0.419 (inactive)
2 | C=CCOC(=O)[C@H]1[C@@H]2C(=O)O[C@@H](c3ccccc3)[C@@H](c3ccccc3)N2[C@@H](c2ccc(OCCOC(=O)[C@@H]3C[C@@H]4C(=O)NCC(=O)N4[C@@H]3c3ccc(O)cc3)cc2)[C@]12C(=O)Nc1ccccc12 | 0.558 | -0.0301 (inactive) | 1.56 (inactive) | -0.803 (inactive) | 2.05 (inactive) | -1.38 (inactive) | 0.971 (inactive) | 1.61 (inactive) | 0.765 | -0.121 | 0.941 (inactive) | 0.854 | -1.86 | 0.503 (inactive) | -0.341 (inactive) | 0.559 (inactive)
3 | CC(C)(C)N1CC=CC23O[C@@H]4C=CCOC(=O)[C@@H]4[C@H]2C(=O)N(CCCCCO)[C@@H]3C1=O (some centres undefined) | -0.308 | 0.285 (inactive) | -0.728 (inactive) | -0.0531 (inactive) | 0.0962 (inactive) | -0.0325 (inactive) | -1.09 (inactive) | -1.2 (inactive) | -0.867 | 0.333 | 0.295 (inactive) | -1.13 | -0.366 | -4.43 (inactive) | 0.241 (inactive) | -0.459 (inactive)
4 | COc1ccc(C#Cc2ccc3c(c2)[C@]2(C(=O)N3)[C@H](C(=O)NC[C@H](O)c3ccccc3)[C@H]3C(=O)O[C@H](c4ccccc4)[C@H](c4ccccc4)N3[C@@H]2c2ccccc2OCCO)cc1 | -1.62 | 1.32 (inactive) | -4.48 (inactive) | -0.0131 (inactive) | 2.4 (inactive) | 2.27 (inactive) | -0.444 (inactive) | -0.849 (inactive) | -5.2 | 0.0297 | 0.0376 (inactive) | 0.881 | -1.01 | -2.33 (inactive) | -0.166 (inactive) | -0.118 (inactive)
5 | O=C1OCCC=C[C@H]2OC34C=CCN(c5ccc6ccccc6c5)C(=O)[C@H]3N(CCCCCO)C(=O)[C@@H]4C12 (some centres undefined) | 1.32 | -0.805 (inactive) | 0.835 (inactive) | -0.556 (inactive) | 0.357 (inactive) | -0.403 (inactive) | 1.61 (inactive) | 1.74 (inactive) | 1.28 | -0.174 | 0.427 (inactive) | 0.385 | 0.405 | -5.5 (inactive) | -0.202 (inactive) | 0.891 (inactive)
6 | COCCCNC(=O)[C@@]1(CCC(=O)OC(C)(C)C)N=C(c2ccc(OCCCO)cc2)O[C@H]1c1ccccc1CN=[N+]=[N-] | 0.495 | -0.78 (inactive) | -0.0488 (inactive) | -0.256 (inactive) | -0.167 (inactive) | 0.424 (inactive) | 0.481 (inactive) | -0.28 (inactive) | 0.423 | -0.212 | 0.748 (inactive) | 0.761 | -1.99 | -5.33 (inactive) | -0.376 (inactive) | -0.101 (inactive)
7 | CCC[C@@H]1C=C(C(=O)O)[C@H](c2ccc(C)cc2)N1S(=O)(=O)c1ccc(C)cc1 | -0.795 | 0.0188 (inactive) | -0.522 (inactive) | -0.0451 (inactive) | 0.89 (inactive) | -0.213 (inactive) | -0.591 (inactive) | 0.0595 (inactive) | -2.01 | 0.22 | -0.0617 (inactive) | 0.884 | 0.977 | -3.27 (inactive) | 0.941 (inactive) | 1.34 (inactive)
8 | O=C1O[C@H](c2ccccc2)[C@H](c2ccccc2)N2[C@H]1[C@@H](C(=O)NC[C@H](O)c1ccccc1)[C@]1(C(=O)Nc3ccc(C#CCCO)cc31)[C@H]2c1ccc(O)cc1 | -0.0297 | 0.047 (inactive) | -0.0226 (inactive) | -1.4 (inactive) | 0.432 (inactive) | 0.117 (inactive) | -0.568 (inactive) | -0.982 (inactive) | -0.186 | 0.133 | -0.105 (inactive) | 0.278 | -1.23 | -0.545 (inactive) | 0.289 (inactive) | 0.0974 (inactive)
9 | [N-]=[N+]=NCc1ccccc1[C@@H]1OC(c2ccc(OCCCO)cc2)=N[C@]1(Cc1ccccc1N=[N+]=[N-])C(=O)NCc1ccccc1 | 0.206 | 1.15 (inactive) | -0.0978 (inactive) | 0.139 (inactive) | 0.603 (inactive) | 1.27 (inactive) | -0.954 (inactive) | -1.96 (inactive) | -1.46 | 0.0852 | 0.304 (inactive) | 0.442 | -2.29 | 1.76 (inactive) | -0.76 (inactive) | -0.767 (inactive)
